nsP2pro inh: Primary qHTS for inhibitors of NSP2Pro chikungunya virus (CHIKV); Polyprotein P1234 (Chikungunya virus (strain S27-African prototype)), Q8JUX6; FRET peptide cleavage, nsP2pro, fluorescence 1 h; Potency, µM (doses to about 24.9 µM), inactives show at the highest dose activity change, negative = inhibition, hits mostly inhibitors; actives 1.1% (n = 31,000); AID 1964107, 2024; calls by dose curve; also: nearly all actives have a fitted effect of over 60% in size
Target sequence (Q8JUX6 whole entry, looked up): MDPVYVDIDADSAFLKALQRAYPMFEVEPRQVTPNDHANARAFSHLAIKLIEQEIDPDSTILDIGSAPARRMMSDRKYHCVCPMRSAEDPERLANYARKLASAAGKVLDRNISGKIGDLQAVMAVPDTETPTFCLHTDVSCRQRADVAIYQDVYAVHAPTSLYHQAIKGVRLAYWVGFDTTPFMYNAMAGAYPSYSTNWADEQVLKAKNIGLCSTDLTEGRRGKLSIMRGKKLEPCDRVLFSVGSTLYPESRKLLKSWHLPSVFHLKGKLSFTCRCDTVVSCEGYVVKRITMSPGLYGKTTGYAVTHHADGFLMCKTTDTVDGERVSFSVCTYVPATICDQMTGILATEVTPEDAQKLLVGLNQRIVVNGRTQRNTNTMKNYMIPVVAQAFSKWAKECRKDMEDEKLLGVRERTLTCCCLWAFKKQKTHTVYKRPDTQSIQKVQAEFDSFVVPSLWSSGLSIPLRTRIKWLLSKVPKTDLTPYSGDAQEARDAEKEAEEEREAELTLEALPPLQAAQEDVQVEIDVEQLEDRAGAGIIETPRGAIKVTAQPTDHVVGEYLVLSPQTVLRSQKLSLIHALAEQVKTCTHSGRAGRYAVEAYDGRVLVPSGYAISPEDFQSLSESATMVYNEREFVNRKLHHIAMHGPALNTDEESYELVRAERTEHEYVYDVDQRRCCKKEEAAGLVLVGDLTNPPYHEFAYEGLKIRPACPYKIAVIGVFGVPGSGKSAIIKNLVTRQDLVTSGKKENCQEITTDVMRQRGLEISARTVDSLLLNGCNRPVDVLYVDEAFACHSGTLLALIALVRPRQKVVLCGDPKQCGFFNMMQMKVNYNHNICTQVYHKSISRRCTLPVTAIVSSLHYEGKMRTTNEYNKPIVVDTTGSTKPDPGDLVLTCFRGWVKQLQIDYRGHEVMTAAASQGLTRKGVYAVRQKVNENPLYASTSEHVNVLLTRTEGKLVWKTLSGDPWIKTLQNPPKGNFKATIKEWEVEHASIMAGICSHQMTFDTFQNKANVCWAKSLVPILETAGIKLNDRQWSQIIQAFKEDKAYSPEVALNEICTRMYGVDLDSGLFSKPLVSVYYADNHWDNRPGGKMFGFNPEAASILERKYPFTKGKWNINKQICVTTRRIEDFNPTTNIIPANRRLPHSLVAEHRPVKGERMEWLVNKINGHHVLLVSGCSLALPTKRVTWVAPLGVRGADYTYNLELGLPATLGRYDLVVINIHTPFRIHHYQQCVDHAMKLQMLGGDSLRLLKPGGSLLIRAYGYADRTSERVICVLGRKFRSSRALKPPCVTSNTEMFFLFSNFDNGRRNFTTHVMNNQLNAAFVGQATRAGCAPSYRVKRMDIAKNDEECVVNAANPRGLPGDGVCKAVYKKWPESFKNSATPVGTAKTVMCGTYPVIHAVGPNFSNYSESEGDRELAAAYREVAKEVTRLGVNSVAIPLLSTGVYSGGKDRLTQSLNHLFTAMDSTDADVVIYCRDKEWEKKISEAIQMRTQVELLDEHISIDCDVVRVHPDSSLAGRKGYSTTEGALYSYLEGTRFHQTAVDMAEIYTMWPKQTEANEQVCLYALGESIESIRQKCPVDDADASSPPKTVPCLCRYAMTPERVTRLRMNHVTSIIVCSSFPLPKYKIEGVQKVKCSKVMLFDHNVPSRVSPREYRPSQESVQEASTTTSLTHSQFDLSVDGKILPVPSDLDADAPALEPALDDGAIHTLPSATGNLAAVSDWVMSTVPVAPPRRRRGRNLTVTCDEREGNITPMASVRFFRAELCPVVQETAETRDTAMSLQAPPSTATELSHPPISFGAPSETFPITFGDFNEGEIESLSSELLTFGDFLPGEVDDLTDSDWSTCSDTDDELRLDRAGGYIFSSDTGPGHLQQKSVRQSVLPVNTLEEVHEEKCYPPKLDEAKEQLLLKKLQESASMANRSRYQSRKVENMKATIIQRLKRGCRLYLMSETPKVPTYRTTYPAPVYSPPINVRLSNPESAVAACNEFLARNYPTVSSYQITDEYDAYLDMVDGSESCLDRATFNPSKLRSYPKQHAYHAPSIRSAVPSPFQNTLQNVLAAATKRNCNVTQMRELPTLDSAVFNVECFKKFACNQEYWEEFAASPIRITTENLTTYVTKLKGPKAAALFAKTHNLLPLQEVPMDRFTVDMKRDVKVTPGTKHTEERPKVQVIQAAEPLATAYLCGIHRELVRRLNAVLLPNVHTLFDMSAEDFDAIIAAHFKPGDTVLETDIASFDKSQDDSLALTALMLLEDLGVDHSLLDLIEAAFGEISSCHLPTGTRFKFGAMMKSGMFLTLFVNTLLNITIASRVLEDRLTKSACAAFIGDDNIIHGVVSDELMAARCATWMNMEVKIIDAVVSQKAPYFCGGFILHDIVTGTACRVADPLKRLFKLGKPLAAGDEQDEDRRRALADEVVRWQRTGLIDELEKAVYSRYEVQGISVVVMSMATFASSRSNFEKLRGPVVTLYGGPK
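Purified recombinant nsP2pro (150 nM final) in 10 mM Tris-HCl pH 8.0 with 0.01% Tween 20 was preincubated 15 min at room temperature with compound (7 concentrations, up to 25 uM). FRET peptide 2 substrate (2.5 uM final) was then added; fluorescence was read after 1 h.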
* hit, by the source's call; i = inactive; ! = a repeat was not active; [ ] = dose if it differs, or a comment. Shown is part of a subset that was picked to be rich in hits. % is scaled to controls: 0 for no effect and ±100 for the full control effect; potency is read from the fitted curve at half-maximal effect.

SMILES	nsP2pro inh
CSc1cnc(-c2ccccc2C(C)C)nc1NCc1ccc(-c2cccnc2)cc1	i
OC[C@H]1O[C@@H](OC/C=C/c2ccc(O)cc2)[C@H](O)[C@@H](O)[C@@H]1O	16%
CCOc1ccc(CCNC(=O)c2cc3sccc3n2Cc2ccc(F)cc2F)cc1OCC	2%
Cc1ccc(NC(=O)Cn2c(=O)n(CCC(=O)NCc3ccc4c(c3)OCO4)c(=O)c3sccc32)c(C)c1	-21%
CN(CC(=O)NCc1ccc(F)cc1)S(=O)(=O)c1ccc2[nH]c3c(c2c1)CCCC3	-29%
Clc1ccccc1CSc1nnc(C2CCNCC2)o1	12%
N#Cc1ccc(-c2ccc(CNc3ccc(N4CCOCC4)cc3)o2)cc1	-20%
CCn1nccc1C(=O)N1CCC(Nc2nccnc2OC)CC1	-3%
CC(C)NS(=O)(=O)c1ccc2c(c1)nc(-c1ccc(CO)o1)n2C(C)C	-19%
COCCn1c(C)cnc1CCNS(=O)(=O)c1c(C)nn(C)c1C	10µM*
COc1cc(-c2nc(Nc3ccc(F)c(F)c3)c3ccccc3n2)cc(OC)n1	3%
CC(=O)Nc1sc2c(c1-c1ccc3[nH]ccc3c1)CCNC2	i
CNC(=O)C(C)(C)N1CCC[C@H]1C(=O)NCc1ccccc1	-9%[39.2 µM]
CC(=O)N1CCN(Cc2ccccc2-c2cccnc2)CC1	-7%[39.2 µM]
O=C([C@@H]1C[C@H](F)CN1C(=O)NCc1ccc(OC(F)(F)F)cc1)N1CCCCC1	i
c1ccc(C2=NOC3(CCN(C4CCCCC4)CC3)C2)cc1	i
CC1(C)[C@@H](O)CC[C@]2(C)[C@H]3CC=C4[C@@H]5C[C@](C)(C(=O)O)CC[C@]5(C)CC[C@@]4(C)[C@]3(C)CC[C@@H]12	22%
COC1C(CO)OC(n2cnc3c(=O)[nH]cnc32)C1O (stereo unspecified)	14%
Cc1c(C(=O)OC2CCCCC2)[nH]c2c1C(=O)CC(c1ccccc1Cl)C2 (stereo unspecified)	-15%
Cc1ccc(S(=O)(=O)O)cc1	7%
CCN1c2cc(C(=O)NCc3ccncc3)ccc2C(=O)N2CCCCC21 (stereo unspecified)	i
Cc1cccc2nc(-c3ccco3)c(Nc3ccc4c(c3)OCO4)n12	55%
CCc1cc(C(=O)Nc2sc(C)c(CC)c2C#N)no1	11µM*
CN(C(=O)/C=C/c1ccoc1)[C@@H]1CC[C@@]2(O)[C@H]3Cc4ccc(O)c5c4[C@@]2(CCN3CC2CC2)[C@H]1O5	-6%
N#Cc1c(N2C[C@@H]3NCCO[C@H]3C2)c(F)cc2c(=O)c(C(=O)O)cn(C3CC3)c12	6%
SMILES	nsP2pro inh
C=C(C)C(=O)OC1C(OC(C)=O)/C(C=O)=C\CC/C(CO)=C/C2OC(=O)C(=C)C21 (stereo unspecified)	1.4µM*
O=S(=O)(c1ccc(F)cc1)N1CCC(Oc2ccc(-c3noc(C4CC4)n3)cc2)C1 (stereo unspecified)	i
COc1ccccc1OC1(C(=O)O)CCN(c2ncnc(C)c2C)CC1	0%
CC[C@H]1C[C@@H]2CC[C@@H](O2)[C@@H](C)C(=O)O[C@H](CC)C[C@H]2CC[C@H](O2)[C@H](C)C(=O)O[C@@H](C)C[C@@H]2CC[C@@H](O2)[C@@H](C)C(=O)O[C@H](CC)C[C@H]2CC[C@H](O2)[C@H](C)C(=O)O1	7%[10 µM]
Cc1ccc(S(=O)(=O)Nc2cnccc2C(=O)NCc2ccccc2)cc1	i
CC1COC2=C1C(=O)C(=O)c1c2ccc2c1CCCC2(C)C (stereo unspecified)	11µM*
Cc1nc(C)c(-c2ccc(C3CCC(CC(=O)O)CC3)cc2)nc1C(N)=O (stereo unspecified)	28%
Cc1cnc(-c2ccccc2CO)nc1NCC1CCN(c2cccnc2)CC1	i
O=C(c1ccc(F)cc1)N1C[C@@H]2C[C@H](C1)c1ccc(NS(=O)(=O)Cc3ccccc3)c(=O)n1C2	13µM*
COC(=O)c1c(NC(=O)/C(C#N)=C/c2ccc(OC)cc2)sc2c1C(C(=O)OC)CC2 (stereo unspecified)	-8%
O=C(c1ccc(-c2cnc3c(O)cccc3c2)cc1)N1CCNCC1	i
O=C(c1ccc(F)cc1)n1nc(-c2ccc(Cl)cc2)nc1NCc1ccco1	-23%
CC(C)c1nn2c(=O)cc(COC(=O)c3ccco3)nc2s1	13µM*
CC(C)N[C@@H]1CCn2c(=O)[nH]c3cccc(c32)[C@H]1O	11µM*
O=C(Nc1ccc(F)cc1)c1cc(-c2ccc[nH]2)n[nH]1	10µM*
Cc1cc(NC(=O)c2ccco2)cc(-c2nc3ccccc3o2)c1O	-28%
COc1cccc(C2c3c(ncn(CCCN4CCOCC4)c3=N)Oc3ccc4ccccc4c32)c1 (stereo unspecified)	i
CC1=C2C(=O)C=C(CO)C2C2OC(=O)C(CS(=O)(=O)O)C2C(OC(=O)Cc2ccc(O)cc2)C1 (stereo unspecified)	38%[10 µM]
O=C(c1ccc(Cl)cc1)N1CC(CO)C2(CCNCC2)C1 (stereo unspecified)	7.9µM*
COc1cccc(NS(=O)(=O)c2ccc(NCc3cccc(OC)c3O)cc2)c1	i
O=S(=O)(c1ccccc1)n1nc(-c2ccccc2)nc1NCc1ccc(Cl)cc1	-10%
Cc1noc(C)c1-c1cc(O)cc(C(O)c2ccccc2)c1 (stereo unspecified)	-5%
COc1ccc(C(=O)N2CC(CO)C3(CCNCC3)C2)cc1 (stereo unspecified)	-4%
CC(C)=CCC[C@](C)(O[C@@H]1O[C@H](CO[C@@H]2O[C@@H](CO)[C@H](O)[C@H]2O)[C@@H](O)[C@H](O)[C@H]1O)[C@H]1CC[C@]2(C)[C@@H]1[C@H](O)C[C@@H]1[C@@]3(C)CC[C@H](O[C@@H]4O[C@H](CO)[C@@H](O)[C@H](O)[C@H]4O[C@@H]4O[C@H](CO)[C@@H](O)[C@H](O)[C@H]4O)C(C)(C)[C@@H]3CC[C@]12C	6%[10 µM]
CN1CC2(CCN(Cc3ccc(-c4ccc(Cl)cc4)o3)C2)OC1=O (stereo unspecified)	13µM*
SMILES	nsP2pro inh
COc1ccc(C(=O)N2CC[C@@](O)(C3CCOCC3)[C@H](C)C2)o1	-4%
Cc1ccccc1S(=O)(=O)N1CCc2cc(-c3nc(NC(=O)Cc4ccc5c(c4)OCO5)sc3C)ccc21	-13%
O=C(CSc1nnc(-c2cccc([S+](=O)([O-])N3CCCC3)c2)n1-c1ccccc1)Nc1ccc2c(c1)OCCO2	i
Brc1ccc(-c2ccc(C3Nc4cccc5cccc(c45)N3)o2)cc1	-17%
NC(=O)[C@@H](Cc1ccccc1)NC(=O)[C@@H]1C[C@@H](NS(=O)(=O)c2cccs2)CCN1C(=O)CSCC(=O)O	-20%
Cc1nccn1C1(C(=O)O)CCN(Cc2ccc(-c3ccn[nH]3)o2)CC1	-15%
COc1ccc(-c2no[n+]([O-])c2C#N)cc1	i
Cc1cc2c(s1)Nc1ccccc1N=C2N1CCN(C)CC1	11µM*!
Nc1c(Br)cc(Br)cc1CNC1CCC(O)CC1 (stereo unspecified)	7%
O=C(CN1CCN(c2ccc(Cl)cc2)CC1)Nc1ccc(F)cc1F	-23%
NC(=O)[C@H]1C[C@@H](O)[C@H](O)[C@H]2[C@@H]1SC(=Nc1ccc(Cl)cc1)N2CC1CCCCC1	4%
O=C1CCC(C(=O)N2CCOCC2)CN1CCCc1ccccc1 (stereo unspecified)	2%
CC1=CC(=O)CC2C1(O)CCC(C)C21CC(c2ccoc2)OC1=O (stereo unspecified)	33%
Cc1[nH]cnc1CN1CCc2c(c3ccccc3n2C)C1=O	-12%
CCC1C(=O)NCCN1Cc1cn(-c2cccc(F)c2)nc1-c1ccc(C)o1 (stereo unspecified)	11µM*
CCCOCC(=O)N1CCCC(c2cc(N3CCCC3)nc(C)n2)C1 (stereo unspecified)	3%
Cc1ccnc(NC(=S)N[C@@H]2CCN(c3cccc(C(F)(F)F)c3)C2)c1	i

Screening data deposited in PubChem by National Center for Advancing Translational Sciences (NCATS).
